D1 ag: human D1 receptor agonism; activation, % at 2 µM; hit rate 1% among 360,000; HEK293 T-REx D1 cells, calcium flux, agonist mode; AID 504660
Target sequence (P21728 whole entry, looked up): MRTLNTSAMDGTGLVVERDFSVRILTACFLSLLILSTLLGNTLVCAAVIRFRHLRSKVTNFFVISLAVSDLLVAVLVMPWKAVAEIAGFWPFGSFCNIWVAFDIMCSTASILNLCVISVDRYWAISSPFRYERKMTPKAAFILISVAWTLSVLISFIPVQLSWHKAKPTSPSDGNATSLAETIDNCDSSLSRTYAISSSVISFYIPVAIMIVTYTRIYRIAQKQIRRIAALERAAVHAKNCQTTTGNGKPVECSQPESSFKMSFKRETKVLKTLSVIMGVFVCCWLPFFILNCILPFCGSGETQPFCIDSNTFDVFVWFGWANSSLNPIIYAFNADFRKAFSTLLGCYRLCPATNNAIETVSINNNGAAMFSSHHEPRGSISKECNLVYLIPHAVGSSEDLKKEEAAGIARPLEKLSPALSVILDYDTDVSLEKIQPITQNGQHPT
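Agonism was scored from calcium flux recorded over 180 s (1 read/s) after pintool compound addition, following a 10-cycle baseline. Cells were inducible force-coupled HEK293 TREx D1, plated overnight at 30 C and loaded with no-wash calcium dye.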
TRHR agonist-1: activates the human TRH receptor; P34981; TRHR cells, calcium flux fluo-8, FDSS agonist mode; activation, % at 2 µM; hit rate 0.18% among 360,000
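TRHR-expressing cells loaded with fluo-8 calcium dye; 23 nL library compound pin-transferred, kinetic FDSS fluorescence (Ex 480/Em 530) recorded about 180 s for agonist-induced calcium release, before a 10 nM TRH EC20 addition for potentiator mode.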
TRHR enhancer-1: TRH receptor (human) allosteric enhancement; enhancement, % at 2 µM; hit rate 0.66% among 360,000; P34981; TRHR cells, fluo-8 calcium fluorescence, EC20 TRH enhancement; AID 493056; in the data active = enhancement above about 30%
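TRHR-expressing cells loaded with fluo-8 calcium dye were read kinetically (ex 480/em 530) during compound addition, then stimulated with an EC20 of TRH (10 nM final). Enhancement of the Gq-mediated intracellular calcium response was scored.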
D1 antagonist: human D1 dopamine receptor antagonism; hit rate 3.2% among 360,000; HEK293 TREx D1 cells, calcium flux, dopamine EC80; active compounds read low; AID 504652; activity change, negative = inhibition, % at 10 µM; in the data active = activity change below about -30%
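Tetracycline-induced HEK293 T-REx cells with force-coupled D1 receptor were loaded with a no-wash calcium dye. Compound was added after a 10 s baseline and read kinetically for 180 s; EC80 dopamine was then added and calcium flux followed another 180 s.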
D1 PAM: human D1 dopamine receptor positive modulation | hit rate 0.036% among 360,000 | HEK293 TREx D1 cells, calcium flux, dopamine EC20 potentiation | P21728 | potentiation, % at 10 µM; in the data active = potentiation above about 30%
TRHR enhancer-2: confirmation of human TRH receptor allosteric enhancers | shares compounds with TRHR enhancer-1 | TRH receptor cell assay, enhancer confirmation qHTS | 970 tested, under 10 active | AID 493076 | activity change, negative = inhibition, % at 46.1 µM; active = well fitted curve in the direction sought with a large enough effect; inconclusive = small, poorly fitted or top-dose-only effect, or another doubt; inactive = no such curve, though single readings can be large; an effect the other way counts as inactive or inconclusive;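 note: compound effect scored on response to added TRH at EC20 of 10 nM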
TRHR agonist-2: confirmation of human TRH receptor agonists; shares compounds with TRHR enhancer-1; TRHR-expressing cells, agonist activation read-out; Potency, µM (highest dose often 46.1 µM), usual class: activators; hit rate 8% among 970; AID 493078; active = well fitted curve in the direction sought with a large enough effect; inconclusive = small, poorly fitted or top-dose-only effect, or another doubt; inactive = no such curve, though single readings can be large; an effect the other way counts as inactive or inconclusive; note: nearly all actives have a fitted effect of over 75% in size
Of the large screens only hits and unclear results are named; the others gave an inactive call (follow-up assays come after a bar, where shown). A selection: hits, their analogues and other compounds. The true share with any hit is near 4.6%. Cut-off read from the data, not from the text of the source, unless noted: active = activation above about 30%; inactive = the rest.

Nc1ccc(C(=O)OCC(=O)NC(=O)c2ccccc2)cc1[N+](=O)[O-]	TRHR enhancer-1 54.9 | TRHR enhancer-2 inactive | TRHR agonist-2 inactive
Cc1ccc(C(=O)CN2C(=O)NC3(CCc4ccccc43)C2=O)s1 (stereo unspecified)	TRHR enhancer-1 57.6 | TRHR enhancer-2 inactive | TRHR agonist-2 inactive
O=c1[nH]c2cc3ccccc3cc2nc1C(F)(F)F	none | TRHR enhancer-2 inactive | TRHR agonist-2 inconclusive
COc1cccc(N(CC(=O)NC(C)(C)C)C(=O)C2CSC(=O)C2)c1 (stereo unspecified)	none
CCC(C)N1CC(=O)N2C(c3ccc(OC)cc3OC)c3[nH]c4ccccc4c3C[C@H]2C1=O (stereo partly specified)	TRHR enhancer-1 75 | TRHR enhancer-2 inactive | TRHR agonist-2 inactive
O=c1ccc(-c2nc3ccccc3n2Cc2ccc(Cl)cc2)c[nH]1	TRHR enhancer-1 49 | TRHR enhancer-2 inactive | TRHR agonist-2 inactive
CCOc1ccc(Nc2nc3c(S(=O)(=O)c4ccc(CC)cc4)nnn3c3ccc(Cl)cc23)cc1	none
COc1ccc(N2CCN(CC(=O)N3c4ccccc4CC3C)CC2)cc1 (stereo unspecified)	TRHR enhancer-1 41.3 | TRHR enhancer-2 inconclusive | TRHR agonist-2 inactive
Nc1[nH]c2cc([N+](=O)[O-])ccc2c1-c1ccccn1	D1 ag 65, TRHR agonist-1 31 | TRHR enhancer-2 inactive | TRHR agonist-2 inconclusive
COc1ccccc1/C=C/c1nc2ccccc2n1C(C)C	none
Cc1ccc(NC(=O)[C@@H]2CCC(=O)N2C2OC(=O)c3ccccc32)cc1Cl (stereo partly specified)	TRHR enhancer-1 67.9 | TRHR enhancer-2 inactive | TRHR agonist-2 inactive
COc1ccc(-n2cc(C(=O)N(CCN(C)C)Cc3ccccc3)c3ccccc3c2=O)cc1	TRHR enhancer-1 73.6 | TRHR enhancer-2 inactive | TRHR agonist-2 inactive
CCCCCc1ccc(OCCCC[n+]2ccc(C)cc2)c(CCCCC)c1	D1 ag 202.1, TRHR agonist-1 35.0 | TRHR enhancer-2 inactive | TRHR agonist-2 inconclusive
CCOC(=O)c1c(NC(=O)COC)sc(C(C)=O)c1C	TRHR agonist-1 32.6 | TRHR enhancer-2 inactive | TRHR agonist-2 inactive
COc1cc(NC(=O)c2nn(-c3ccc(F)cc3)c(=O)n(C)c2=O)cc(OC)c1OC	none
COc1cc(/C=C2/C(=O)NN(c3cccc(C)c3)C2=O)ccc1OC(=O)c1ccco1	TRHR enhancer-1 52 | TRHR enhancer-2 inactive | TRHR agonist-2 inactive
CCOC(=O)c1cnc2ccc(OC)cc2c1NCc1ccccc1	none
C[N+]1(CCCCCCC(=O)/C=N/O)CCCCCC1	TRHR enhancer-1 42.8 | TRHR enhancer-2 inactive | TRHR agonist-2 inactive
CN(C)CCCN(Cc1ccccc1)C(=S)Nc1cccc(C(F)(F)F)c1	none
CSc1oc(-c2ccco2)nc1S(=O)(=O)c1ccccc1	none
CCOCCn1ccc2c(OCC(=O)Nc3ccc(OC(F)(F)F)cc3)cccc2c1=O	none (no result: D1 antagonist)
CCCCn1nnnc1NCc1ccc(OC)c(OC)c1OC	TRHR enhancer-1 45 | TRHR enhancer-2 inactive | TRHR agonist-2 inactive
Cc1ccc(Sc2cnn(-c3ccccc3)c(=O)c2Cl)cc1	none
O=C(CN1C(=O)COc2ccccc21)NCCN1CCOCC1	none
O=C(NN=C1C2CC3CC1CC(Cl)(C3)C2)c1ccccn1	none
Cc1ccc(C)c(NC(=O)C2CCCN(S(=O)(=O)c3c(C)nn(C)c3C)C2)c1 (stereo unspecified)	TRHR agonist-1 30 | TRHR enhancer-2 inactive | TRHR agonist-2 inactive
CN(CCOc1ccc(Cl)c(Cl)c1)Cc1ccccc1	none
CCOc1ccc(Nc2ccc(N3C(=O)CCC3=O)cc2[N+](=O)[O-])cc1	TRHR enhancer-1 47.8 | TRHR enhancer-2 inactive | TRHR agonist-2 inactive
COc1ccccc1N/C=C/c1onc(C)c1[N+](=O)[O-]	D1 ag 140, TRHR agonist-1 47 | TRHR enhancer-2 inactive | TRHR agonist-2 inconclusive
COc1ccc2c(Sc3ccc(Cl)cc3)c(C(=O)NCCCN3CCCCC3)[nH]c2c1	none
Cc1nn(-c2ccccn2)c2c1C(=O)CC(C)(C)C2Br (stereo unspecified)	none
CC(=O)Nc1ccc(S(=O)(=O)NCCC(=O)OCC(=O)N2CCN(C(=O)c3ccco3)CC2)cc1	TRHR enhancer-1 46 | TRHR enhancer-2 inactive | TRHR agonist-2 inactive
CCOc1ccc(S(=O)(=O)Nc2cccc(C(=O)NCC3CCCO3)c2)cc1 (stereo unspecified)	TRHR enhancer-1 47, D1 antagonist -39 | TRHR enhancer-2 inactive | TRHR agonist-2 inactive
CN(C)S(=O)(=O)Oc1ccsc1C(=O)Nc1ccc(C(F)(F)F)cc1	none (no result: D1 PAM)
O=C1CC(Cc2ccccc2)C(=O)N1CCc1ccc2c(c1)OCO2 (stereo unspecified)	none
CCOC(=O)c1c(C)[nH]c(C)c1S(=O)(=O)N1CCC(C(=O)Nc2ccc(OC)c(OC)c2)CC1	none
CC(OC(=O)CN1C(=O)C2CC=CCC2C1=O)C(=O)Nc1ccc(F)cc1Cl (stereo unspecified)	TRHR enhancer-1 43 | TRHR enhancer-2 inactive | TRHR agonist-2 inactive
COc1ccc(-c2nc3cc(C)ccn3c2NC(=O)c2c(F)cccc2Cl)cc1	TRHR enhancer-1 56.4 | TRHR enhancer-2 inconclusive | TRHR agonist-2 inactive
CCOC(=O)C1CCN(C(=O)CCS(=O)(=O)c2cc3c(cc2Cl)NC(=O)CO3)CC1	none
COc1ccc(Cn2nnnc2CN(CCCN2CCOCC2)Cc2cc3cc(OC)ccc3[nH]c2=O)cc1	TRHR enhancer-1 43 | TRHR enhancer-2 inactive | TRHR agonist-2 inactive
O=C(Nc1ccc(CN2CCOCC2)cc1)c1ccc(F)cc1	TRHR enhancer-1 56 | TRHR enhancer-2 inactive | TRHR agonist-2 inactive
CCOC(=O)c1[nH]c2c(c1Cc1ccccc1)C(=O)CC(c1ccc(C(C)(C)C)cc1)C2 (stereo unspecified)	none
COc1cc(/C=N/N(C)C)ccc1OC(=O)c1ccco1	TRHR enhancer-1 41.4 | TRHR enhancer-2 inactive | TRHR agonist-2 inactive
CC(Oc1ccc(F)cc1)C(=O)Nc1ccccc1N1CCCCC1 (stereo unspecified)	none
Cc1ccc(NC(=O)CSc2ccccc2)cc1S(=O)(=O)N1CCCCC1	none
CCN(CC)CCCNC(=O)c1cn(C)c2ccc(S(=O)(=O)N3CCOCC3)cc2c1=O	none
Cc1nc2ccc(NC(=O)c3cccc(S(=O)(=O)N(C)c4ccccc4)c3)cc2s1	none
COCCNC(=O)C(c1ccc(OC)cc1)N(C(=O)Cn1nnc2ccccc21)c1cccnc1 (stereo unspecified)	TRHR enhancer-1 42 | TRHR enhancer-2 inactive | TRHR agonist-2 inactive
COc1ccc(OCCCn2cc(/C=C3/C(=N)N4C=C(C)SC4=NC3=O)c3ccccc32)cc1	none
